Where “and” joins values, the source holds several entries; their conditions need not be identical. Identical values can stand only once. Inconclusive results are not listed. Calls of active or inactive are those of the source. Calls follow the shape of the dose curve; as a rule, active = well fitted cell-killing curve with a large enough effect in the repeat runs; inconclusive = weak or mixed curves, or effect the other way; inactive = flat fitted curve, though single readings scatter.
test: qHTS assay to identify small molecule agonists of the androgen receptor (AR) signaling pathway in the presence of an antagonist - cell viability counter screen (AID 1259379); settings: MDA-kb2 viability, CellTiter-Fluor, 16 h; series mostly up to 92.4 µM; activity change, negative = cytotoxicity: at the top concentration; also: nearly all actives have a fitted effect of over 25% in size
Source text: National Center for Advancing Translational Sciences [NCATS]
NIH Chemical Genomics Center [NCGC]
U.S. Environmental Protection Agency [EPA]
National Institutes of Environmental Health Sciences [NIEHS]
National Toxicology Program [NTP]
U.S. Food and Drug Administration [FDA]
Androgen receptor (AR) is an important member of nuclear receptor family. Its signaling plays a critical role in AR-dependent prostate cancer and other androgen related diseases. Considerable attention has been given in the past decades to develop methods to study and screen for the environmental chemicals that have the potential to interfere with metabolic homeostasis, reproduction, developmental and behavioral functions. Therefore AR binding assay for screening against androgen agonists and antagonists can be used to identify potential endocrine disruptors.
MDA-kb2 cells (from ATCC, deposited by Wilson et al.) are human breast carcinoma cells that were stably transfected with a luciferase reporter gene under control of the MMTV promoter that contains response elements for both androgen receptor (AR) and glucocorticoid receptor (GR). This particular screening for measuring luciferase reporter gene activity using MDA-kb2 cells against Tox21 10K library compounds is a confirmation study on agonist mode screening in the presence of AR-antagonist compound (Nilutamide) at 3.0uM final concentration. The cytotoxicity of the compounds was tested in parallel by measuring the cell viability using CellTiter-Fluor assay system (Promega, Madison, WI) in the same wells.
Tox21 Assay Protocol Summary:
MDA-kb2 cells (cells cultured without CO2) were dispensed at 3,000 cells/well in 4uL of culture medium into white wall/solid-bottom 1536-well plates (Corning Life Sciences, Corning, NY) using a Multidrop Combi (Thermo Fisher Scientific Inc., Waltham, MA) dispenser. The assay plates were incubated at 37C and 0% CO2 for 5hr. One uL of 3.0uM (final concentration) Nilutamide or assay buffer was added using two separate tips of Flying Reagent Dispenser (FRD, Aurora Discovery, San Diego, CA). Then 23nL of compounds dissolved in DMSO at 15 concentrations and positive controls were transferred to the assay plates using a Pintool station (Wako, San Diego, CA). The assay plates were incubated at 37C and 0% CO2 for 16 hr. After 15hr incubation at 37C, 1uL/well CellTiter-Fluor reagent (Promega Corporation) was added to each well of the assay plates using FRD. After 1hr incubation at 37C and 0% CO2, the fluorescence signal was measured using a ViewLux plate reader (PerkinElmer, Shelton, CT).
% is scaled to controls: 0 for no effect and ±100 for the full control effect; potency is read from the fitted curve at half-maximal effect.

Row | SMILES | Potency | activity change, negative = cytotoxicity
1 | CCCN(CCC)c1c([N+](=O)[O-])cc(C(F)(F)F)c(N)c1[N+](=O)[O-] | 60.9 µM (active) | –
2 | CN(C)c1ccc(C2(c3ccc(N(C)C)cc3)OC(=O)c3cc(N(C)C)ccc32)cc1 | – | 0.279% (inactive)
3 | CCCCCCOC(=O)c1ccc(O)cc1 | inactive | –
4 | CCOc1ccc2nc3cc(N)ccc3c(N)c2c1 | – | 1.03% [at 42.5 µM] (inactive)
5 | NNC(=O)c1cccc(C(=O)NN)c1 | – | 0.949% (inactive)
6 | Nc1c(Cl)cc(Cl)cc1Cl | – | 0.503% (inactive)
7 | CC1=C(/C=C/C(C)=C/C=C/C(C)=C/C=O)C(C)(C)CCC1 | 60.8 µM (active) | –
8 | C=C(C)C(=O)OCC[N+](C)(C)C | – | -0.105% (inactive)
9 | CCCCCCCCS(=O)C(C)Cc1ccc2c(c1)OCO2 (stereo not given) | – | 0.434% (inactive)
10 | CCCCCCCCCCCCCCCCCC[N+](C)(C)Cc1ccccc1 | 55 µM (active) | –
11 | CCCC/C=C/CCCCO | – | 1.23% (inactive)
12 | c1cc(C(c2ccc(OCC3CO3)cc2)c2ccc(OCC3CO3)cc2)ccc1OCC1CO1 (stereo not given) | – | -4.69% (inactive)
13 | CN1CCC(Nc2ncc3ncnc(Nc4ccc(F)c(Cl)c4)c3n2)CC1 | – | -8.34% [at 42.5 µM] (inactive)
14 | Nc1cc(C(F)(F)F)ccc1S | – | 3.84% [at 42.5 µM] (inactive)
15 | Cc1cccc(S(=O)(=O)O)c1C | – | 2.05% (inactive)
16 | CCCCCCCCCCCCCC[P+](CCCC)(CCCC)CCCC (tested in a mixture with another compound) | 7.74 µM (active) | –
17 | OCCCCCCCCCCCCBr | – | -12.2% (inactive)
18 | CCCC(=O)OC[C@@H](OC(=O)CCC)[C@@H](OC(=O)CCC)[C@H](Cn1c2nc(=O)[nH]c(=O)c-2nc2cc(C)c(C)cc21)OC(=O)CCC | – | 0.876% [at 42.5 µM] (inactive)
19 | O=[N+]([O-])c1ccccc1Nc1ccccc1 | – | -10.3% (inactive)
20 | Nc1ccc2cc(S(=O)(=O)O)cc(O)c2c1N=Nc1ccccc1C(F)(F)F | 30.6 µM (active) | –

Row | SMILES | Potency | activity change, negative = cytotoxicity
21 | Oc1ccc2cc(SSc3ccc4cc(O)ccc4c3)ccc2c1 | 61.2 µM (active) and 61.1 µM (active) | –
22 | C=CC(=O)OCC(CO)(COCC(COC(=O)C=C)(COC(=O)C=C)COC(=O)C=C)COC(=O)C=C | 5.38 µM (active) | –
23 | C[n+]1cc2c3c(ccc2c2ccc4cc5c(cc4c21)OCO5)OCO3 | 11.6 µM (active) | –
24 | O=c1[nH]sc2cc(Cl)ccc12 | – | 4.94% [at 42.5 µM] (inactive)
25 | CC(C)=CCOc1ccc(/C=C/C(=O)c2ccc(OCC=C(C)C)cc2OCC(=O)O)cc1 | – | -9.09% [at 42.5 µM] (inactive)
26 | CCC(C)(C)C1CCCCC1OC(C)=O (stereo not given) | – | -0.184% (inactive)
27 | CCOC(=O)c1nc(C(Cl)(Cl)Cl)n(-c2ccc(Cl)cc2Cl)n1 | – | 0.492% (inactive)
28 | CCCCCCCCCCCC[N+](C)(C)CCCCCCCCCCCC | 30.6 µM (active) | –
29 | C1CCCC1 | – | 0.4% (inactive)
30 | Cc1ccc2oc(CN(Cc3ccccc3)C(=O)Nc3c(F)cc(F)cc3F)c(-c3ccc(Cl)cc3)c2c1 | – | -3.5% (inactive)
31 | CCc1cc(Cc2cc(CC)cc(C(C)(C)C)c2O)c(O)c(C(C)(C)C)c1 | 54.5 µM (active) | –
32 | CC(C)(C)CC(C)(C)c1ccc(OCCOCC[N+](C)(C)Cc2ccccc2)cc1 | 27.3 µM (active) and 21.1 µM (active) | –
33 | CCN(C(=O)N(CC)c1ccccc1)c1ccccc1 | – | -2.16% (inactive)
34 | CCCCCCCCCCCCCCCS(=O)(=O)Oc1ccccc1 | – | 3.39% [at 42.5 µM] (inactive)
35 | C=CC(=O)OCC(CO)(COC(=O)C=C)COC(=O)C=C | 19.4 µM (active) and 24.3 µM (active) | –
36 | O=C(Nc1cccc([N+](=O)[O-])c1)c1cc2ccccc2cc1O | 3.86 µM (active) | –
37 | CCCCCCCCOC(=O)c1ccc(O)cc1 | inactive | –
38 | CCc1cc(SCc2sc(-c3ccc(C(F)(F)F)cc3)nc2CN2CCN(c3ccc(OC)cc3)CC2)ccc1OCC(=O)O | 43.3 µM (active) | –
39 | CC(C)(C)c1ccc(C(=O)CCCN2CCC(OC(c3ccccc3)c3ccccc3)CC2)cc1 | 29.8 µM (active) | –
40 | CCCCCCCC[N+](CCCCCCCC)(CCCCCCCC)CCCCCCCC | 17.2 µM (active) | –
